The record followed here is PubChem BioAssay.

Each structure is given as a SMILES string. Active and inactive are the calls of the source.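 Rule for the calls, unless noted: active = visual image review flags a hit and inhibition of aggregation exceeds 20%; inconclusive = visual hit but inhibition at or below 20%; inactive = no hit on visual image review.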

The nature of assay [1]: inhibitors of TNFa-induced NFkB p65 translocation, primary screen, imaging, HUVEC, MLSMR starter and 10KST1 sets (AID 438;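 active = inhibition above 20% together with a positive visual image hit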;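 note: compound added about 3h40 before a 20 min TNFalpha stimulation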;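 for inhibition: signal is the nuclear over cytoplasmic p65 intensity ratio per well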). The following applies: HUVEC TNFa-induced p65 nuclear translocation; cell count: measured here: nuclei count (cytotoxicity indicator), at 2.08 µM; inhibition: at 2 µM, stronger effect = higher value, 0% TNFa-plus-vehicle, 100% no-TNFa wells.
Assay [2] in a line: reduction of polyQ htt aggregates in cells – imaging, exon1htt(103Q)mCFP cells, high-content imaging, primary screen (AID 483).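 For nuclei count: percent of the per-plate median nuclei count of sample wells.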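 Note: compound exposure lasted 3 days before fixation.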 The note with it: exon1htt(103Q)mCFP cell line, aggregate imaging, at 2 µM; inhibition of aggregation: stronger effect = higher value; nuclei count: measured here: cell count, toxicity.
The nature of assay [3]: endothelial E-selectin expression blockers – imaging, HUVEC, immunofluorescence, MLSMR starter and 10KST1 sets, primary screen (AID 487;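 active = visually confirmed hit in the image check and inhibition above 20%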;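 for inhibition: signal is fraction of cell area covered by stained E-selectin grains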;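 for nuclei count: 100% = median nuclei count of all wells on the same plate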). The following applies: HUVEC TNFalpha-induced E-selectin immunofluorescence imaging, at 2 µM; inhibition: stronger effect = higher value; nuclei count: measured here: cell number, toxicity.
Assay [4] can be described thus: Primary imaging screen for DUSP6 inhibitors that restore phospho-Erk in transfected HeLa cells, chemical complementation (AID 609;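 active = compounds giving at least 50% inhibition in the cell-based MKP-3 phosphatase rescue imaging test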;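 for inhibition: phospho-Erk level distribution per well compared with pooled transfected vehicle control wells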). The following applies: HeLa MKP-3 transfected, phospho-Erk imaging KS statistic, at 10 µM, cells stimulated with TPA for 15 min.
Assay [5] concerns the target Dual specificity protein phosphatase 6 (Homo sapiens) (UniProt Q16828). The assay is described as above. The following applies: HeLa MKP-3 transfected, phospho-Erk imaging KS statistic; at 10 µM; stronger effect = higher value; cells stimulated with TPA for 15 min.
Assay [6] concerns the target Voltage-gated potassium channel subunit beta-2 (Rattus norvegicus) (UniProt P62483). Put plainly: inhibitors of rat Kvbeta2 reductase activity – biochemical, NADPH fluorescence, primary screen (AID 622;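 active = fluorescence slope higher than the sample average by over 3 SD, cut at about -0.22 in these data, passing the limit was not always enough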;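 note: slope of raw intensity against log time taken from 70 to 1610 s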). The following applies: recombinant KvBeta, 4-cyanobenzaldehyde reduction, at 10 µM, stronger effect = higher value.
Assay [7] has the same target. Kind of assay: enhancers of rat Kvbeta2 NADPH turnover – biochemical, NADPH fluorescence, primary screen (AID 623;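 active = NADPH fluorescence slope more negative than the mean of all samples by about 3 SD, 99.7% confidence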;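 note: fluorescence intensity change per second fitted from 20 to 320 s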). The following applies: Recombinant KvBeta, NADPH fluorescence decrease slope, 10 min; at 10 µM; stronger effect = lower value.
Assay [8] has as its target Muscarinic acetylcholine receptor M4 (Homo sapiens) (UniProt P08173). Put plainly: M4-linked GIRK flux change, two-sided – cell-based, HEK293 M4/GIRK, thallium flux, BTC-AM, M4 allosteric agonist project, primary screen (AID 625;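 active = fluorescence slope after compound addition differing from the mean of all tested samples at 99.7% confidence, mostly higher but some lower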;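 note: thallium influx through GIRK channels coupled to M4 in HEK293 cells with BTC-AM dye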). The following applies: at 10 µM, actives lie on both sides.
The nature of assay [9]: inhibitors of larval lipid processing in zebrafish, primary screen, whole organism, PED6 fluorescence, gall bladder and intestine (AID 686;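 active = a full or partial loss of lipid-probe fluorescence in the fish gall bladder, intestine or both, judged by eye; inactive = no fluorescence loss, or compound toxic to the fish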;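 note: larvae 5 to 7 days old with five fish per well; signal comes from phospholipase A2 cleavage of quenched PED6 carried via bile; overnight exposure to compound and PED6 before scoring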). The following applies: Zebrafish larvae PED6 lipid processing, fluorescence scoring; screened at 20 µM (by protocol).
Assay [10] in a line: loss of swimming-algae plug formation – whole organism, Chlamydomonas reinhardtii, WT vs cilia-less mutant, absorbance, 96-well, primary screen (AID 463189;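 active = inhibition at or above 50% relative to wild type and mutant plate controls; inactive = inhibition below 50%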;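 note: 0% = wild type cc124 cells in DMSO and 100% = ciliumless bld1 mutant cells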). The following applies: Chlamydomonas reinhardtii gravitaxis, OD600 absorbance, 2 days; at 10 µM; stronger effect = higher value.
Assay [11] is described as follows: blockers of RIG-like receptor reporter activation – cell-based, Sendai virus stimulus, luciferase, 10K MLSCN set, TLR/RLR signaling modifier project, primary screen (AID 602276;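 active = inhibition at or above 50% at 10 µM; inactive = inhibition below 50%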;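 note: firefly luciferase from ISG56 promoter only with Renilla not read in this screen; 0% = Sendai virus plus DMSO and 100% = medium plus DMSO without virus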). The following applies: HEK293 RL24 IRF3 luciferase reporter, at 10 µM, stronger effect = higher value.
A short description of assay [12]: TLR3 IRF3 reporter activation blockers – cell-based, poly I:C stimulus, luciferase, 10K MLSCN set, primary screen (AID 602277;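 active = inhibition of the reporter signal at or above 50%; inactive = inhibition below 50%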). The note with it: HEK293-TLR3 RL24 IRF3 luciferase reporter, at 10 µM, stronger effect = higher value.
The mark [13] stands for this setting: measured here: cell density z-score.
Where [14] appears, read: measured here: nuclear c-Myc green intensity z-score.
[15] abbreviates: measured here: nuclear pErk red intensity z-score, stronger effect = higher value.

Dual specificity protein phosphatase 6 (Homo sapiens), sequence (Q16828 whole entry, looked up): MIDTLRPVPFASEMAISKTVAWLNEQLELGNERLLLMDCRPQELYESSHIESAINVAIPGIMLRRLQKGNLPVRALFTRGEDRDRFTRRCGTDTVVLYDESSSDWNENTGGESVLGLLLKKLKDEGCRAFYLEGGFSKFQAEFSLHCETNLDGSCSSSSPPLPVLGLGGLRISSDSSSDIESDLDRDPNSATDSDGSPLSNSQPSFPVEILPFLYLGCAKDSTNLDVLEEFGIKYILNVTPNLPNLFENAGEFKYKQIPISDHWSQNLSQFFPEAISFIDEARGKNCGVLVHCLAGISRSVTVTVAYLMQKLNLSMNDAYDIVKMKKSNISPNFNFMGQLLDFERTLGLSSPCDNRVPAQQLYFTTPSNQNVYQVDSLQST
Muscarinic acetylcholine receptor M4 (Homo sapiens), sequence (P08173 whole entry, looked up): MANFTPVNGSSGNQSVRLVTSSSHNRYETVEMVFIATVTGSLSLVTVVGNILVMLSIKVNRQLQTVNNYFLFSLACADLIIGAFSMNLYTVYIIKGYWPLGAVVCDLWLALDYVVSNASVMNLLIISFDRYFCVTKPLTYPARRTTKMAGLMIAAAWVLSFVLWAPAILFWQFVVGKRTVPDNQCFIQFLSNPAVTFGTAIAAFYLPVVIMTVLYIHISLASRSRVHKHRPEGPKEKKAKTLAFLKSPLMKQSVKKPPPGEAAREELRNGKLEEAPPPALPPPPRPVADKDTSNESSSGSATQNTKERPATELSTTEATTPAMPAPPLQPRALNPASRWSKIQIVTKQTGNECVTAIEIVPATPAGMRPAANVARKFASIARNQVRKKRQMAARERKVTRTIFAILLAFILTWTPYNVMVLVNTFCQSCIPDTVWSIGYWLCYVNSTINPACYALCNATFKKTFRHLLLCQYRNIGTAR
Voltage-gated potassium channel subunit beta-2 (Rattus norvegicus), sequence (P62483 whole entry, looked up): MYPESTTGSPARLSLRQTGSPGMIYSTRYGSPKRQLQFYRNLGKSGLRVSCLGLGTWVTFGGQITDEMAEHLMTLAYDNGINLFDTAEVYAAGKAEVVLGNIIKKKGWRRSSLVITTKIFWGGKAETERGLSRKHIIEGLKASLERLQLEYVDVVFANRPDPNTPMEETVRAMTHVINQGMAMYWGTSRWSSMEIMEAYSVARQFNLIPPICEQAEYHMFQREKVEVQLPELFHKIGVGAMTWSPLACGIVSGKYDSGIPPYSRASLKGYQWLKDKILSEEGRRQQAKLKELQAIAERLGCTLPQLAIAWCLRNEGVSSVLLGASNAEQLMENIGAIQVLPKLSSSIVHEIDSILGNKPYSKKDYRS

In the case of `Cc1cc(C)n(C(=O)CNC(=O)C2COc3ccccc3O2)n1` (stereo not given), the cell count in assay [1] was found to be 659. For the same molecule, the inhibition in assay [1] is -7.8% (inactive); in assay [3], -92.7% (inactive); in assay [5] it was 3.66% (inactive); in assay [10], 15.9% (inactive); in assay [11], 15.9% (inactive); in assay [12] it was 20.1% (inactive). In addition, in [2], the inhibition of aggregation is -13.6% (inactive). The results for the nuclei count in assay [2] and in assay [3] were 105% and 124%, respectively. Moreover, the results for the z-score in assay [4] (setting [13]), in [4] (setting [14]) and in assay [4] (setting [15]) were 0.273, -1.59 and 0.636, respectively. The fluorescence slope is -0.393 (inactive) in assay [6] and 0.00449 (inactive) in [8]. In addition, the NADPH fluorescence slope in [7] was -4.6e-05 (inactive). Besides, the result in assay [9] was inactive.

With `CCN1CCc2c(C#N)c(N3CCCCC3)nc(NCc3ccccc3)c2C1`, the cell count in assay [1] came to 466. The inhibition in assay [1] was -4.8% (inactive); in assay [3], -51.6% (inactive); in [5] it was 16.5% (inactive); in assay [10], 23.7% (inactive); in [11], 14.7% (inactive); in assay [12], 31.2% (inactive). In assay [2], the inhibition of aggregation is 16.8% (inactive). Further, the nuclei count in assay [2] was determined as 89.7%; in assay [3] it was 112%. The z-score is 1.27 in assay [4] (setting [13]), -1.37 in assay [4] (setting [14]) and -1.11 in [4] (setting [15]). Further, the fluorescence slope was -0.472 (inactive) in [6] and 0.00484 (inactive) in assay [8]. The NADPH fluorescence slope in assay [7] is -3.9e-05 (inactive). Further, the result in [9] was inactive.

Take `Cc1nc2sc(C#N)c(N)c2c2c1CCCC2`: in assay [1], the cell count is 603. The inhibition was 0.2% (inactive) in [1]; 0.2% (inactive) in assay [3]; 9.07% (inactive) in [5]; 3.68% (inactive) in assay [10]; -2.92% (inactive) in assay [11]; -41.1% (inactive) in assay [12]. In assay [2], the inhibition of aggregation was -143% (inactive). Further, the nuclei count in [2] was determined as 3.6%; in [3] it was 96.3%. Moreover, the figures for the z-score in assay [4] (setting [13]), in [4] (setting [14]) and in assay [4] (setting [15]) were -2.36, 2.17 and -1.05, respectively. Moreover, the figures for the fluorescence slope in assay [6] and in assay [8] were -0.0248 (active) and 0.00523 (inactive), respectively. Moreover, the NADPH fluorescence slope in [7] is -1e-05 (inactive). Besides, in assay [9], the molecule was called inactive.

Consider `O=S(=O)(NCc1cccnc1)c1cccc2nsnc12`, for which, in [1], the cell count is 643. Further, the inhibition was -2.6% (inactive) in assay [1]; -80.9% (inactive) in assay [3]; -3.97% (inactive) in [5]; -1.56% (inactive) in assay [10]; 15.1% (inactive) in assay [11]; 21.7% (inactive) in assay [12]. In addition, the inhibition of aggregation in assay [2] was -2.4% (inactive). The nuclei count in assay [2] is 125%; in [3], 137%. Besides, the z-score in [4] (setting [13]) is -0.856; in [4] (setting [14]), 1.61; in assay [4] (setting [15]), 0.356. Besides, the fluorescence slope in assay [6] was -0.482 (inactive); in [8] it was 0.00583 (inactive). Moreover, in assay [7], the NADPH fluorescence slope was -5e-05 (inactive). In assay [9], the result was inactive.

On to `COC(=O)c1cc(=O)n2c(-c3ccc(OC)cc3)csc2n1`, for which the cell count in assay [1] was 468. Moreover, the inhibition is -6.9% (inactive) in assay [1]; -46.8% (inactive) in assay [3]; 1.98% (inactive) in assay [5]; -2.61% (inactive) in assay [10]; 18.2% (inactive) in assay [11]; 19.9% (inactive) in assay [12]. The inhibition of aggregation in assay [2] is 8.7% (inactive). The nuclei count in assay [2] stood at 104%; in assay [3], 133%. Besides, the z-score is -0.555 in [4] (setting [13]), 0.15 in assay [4] (setting [14]) and -1.12 in assay [4] (setting [15]). Moreover, the fluorescence slope in assay [6] is -0.383 (inactive); in assay [8], 0.00743 (inactive). The NADPH fluorescence slope in assay [7] is -3.1e-05 (inactive). The outcome in assay [9] was inactive.

As for `N#CC1=C(N)N(c2ccccc2)C(c2ccccc2)C1(C#N)C#N` (stereo not given), the cell count in [1] came to 635. Also, the inhibition was -9.5% (inactive) in assay [1]; 7.2% (inactive) in assay [3]; -6.59% (inactive) in assay [5]; 58.7% (active) in [10]; 16.9% (inactive) in assay [11]; 17.3% (inactive) in assay [12]. Moreover, in [2], the inhibition of aggregation was -8% (inactive). Moreover, the figures for the nuclei count in [2] and in assay [3] were 97.6% and 132%, respectively. Further, the z-score in [4] (setting [13]) is 0.909; in [4] (setting [14]) it was -0.703; in [4] (setting [15]), 1.5. Also, the fluorescence slope in assay [6] is -0.346 (inactive); in [8], 0.00486 (inactive). For the same molecule, the NADPH fluorescence slope in [7] is -7.8e-07 (inactive). The molecule was classed as inactive in assay [9].

As to `COc1ccc(CCn2c(=N)c(C#N)cc3c(=O)n4ccccc4nc32)cc1`, the cell count in [1] was 529. In addition, the inhibition in assay [1] is 1.4% (inactive); in assay [3], -65.9% (inactive); in [5], 24.3% (inactive); in assay [10], 32.6% (inactive); in [11] it was 13.2% (inactive); in [12], 2.91% (inactive). The inhibition of aggregation in [2] was -0.9% (inactive). Further, the nuclei count worked out at 100% in assay [2] and 105% in [3]. Besides, the z-score in assay [4] (setting [13]) is 1.77; in assay [4] (setting [14]), -0.331; in assay [4] (setting [15]), -0.629. The values for the fluorescence slope in assay [6] and in [8] were -0.447 (inactive) and 0.00759 (inactive), respectively. Also, the NADPH fluorescence slope in assay [7] was -1.4e-05 (inactive). For the same molecule, the result in assay [9] was inactive.

For `Cc1c(O)c(CN2CCCCC2)cc2c3c(c(=O)oc12)CCC3`, the cell count in assay [1] was determined as 706. The inhibition is -5.5% (inactive) in [1]; -1.4% (inactive) in assay [3]; -10.6% (inactive) in assay [5]; 1.32% (inactive) in [10]; 12.6% (inactive) in [11]; 14.9% (inactive) in [12]. For the same molecule, in assay [2], the inhibition of aggregation is 2.7% (inactive). Moreover, the nuclei count in assay [2] is 106%; in [3], 130%. For the same molecule, the z-score in assay [4] (setting [13]) is 0.172; in assay [4] (setting [14]) it was -1.04; in [4] (setting [15]), -0.433. For the same molecule, the fluorescence slope in assay [6] was -0.00734 (inactive); in assay [8], 0.00439 (inactive). The NADPH fluorescence slope in assay [7] is -1.2e-06 (inactive). The molecule was called inactive in assay [9].

As for `CCOc1ccccc1N1CCN(c2nc3ccccc3nc2C(C#N)C(=O)OC)CC1` (stereo not given), the cell count in [1] came to 535. The inhibition in [1] is 0.2% (inactive); in [3], -43.1% (inactive); in assay [5], -9.53% (inactive); in [10], -13.8% (inactive); in assay [11], 10.2% (inactive); in assay [12], 16.1% (inactive). In addition, in assay [2], the inhibition of aggregation is -3.8% (inactive). In addition, the nuclei count in assay [2] came out at 106%; in [3] it was 102%. Besides, the z-score was -0.286 in assay [4] (setting [13]), 0.234 in [4] (setting [14]) and 1.2 in [4] (setting [15]). For the same molecule, the fluorescence slope in assay [6] is -0.501 (inactive); in assay [8], 0.00534 (inactive). The NADPH fluorescence slope in assay [7] was -7e-05 (inactive). In assay [9], the molecule was called inactive.

For `CCOC(=O)C1(C(=O)OCC)C(c2ccccc2)CC(O)N1C(C)=O` (stereo not given), the cell count in assay [1] came out at 820. Also, the inhibition in assay [1] was -8.8% (inactive); in assay [3] it was -65.8% (inactive); in [5], 32.3% (inactive); in assay [10], 33.6% (inactive); in [11], 15% (inactive); in assay [12], 22.6% (inactive). In addition, in assay [2], the inhibition of aggregation was -55.9% (inactive). Also, the nuclei count in [2] amounted to 103%; in assay [3], 126%. Besides, the z-score was -0.838 in assay [4] (setting [13]), 1.16 in assay [4] (setting [14]) and -0.266 in [4] (setting [15]). Besides, the fluorescence slope was -0.351 (inactive) in [6] and 0.00504 (inactive) in assay [8]. Moreover, the NADPH fluorescence slope in assay [7] is -2.6e-05 (inactive). The molecule was classed as inactive in assay [9].
